Source: PubChem BioAssay
a7 integrin act – integrin-mediated muscular dystrophy alleviation activation; alpha7betagal myoblasts, beta-gal FDG fluorescence, 48 h; Potency, µM (titrated, usually from 38.3 µM), for the others: top-dose activation, usual class: activators; hit rate 0.064% among 350,000; AID 624291; active = well fitted activation curve with a large enough effect; inconclusive = small, poorly fitted or top-dose-only effect; inactive = no such curve, though single readings can be large or run the other way;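 also: potency is read from the fitted curve at half-maximal effect; 100% = response of the positive control SU9516; nearly all actives have a fitted effect of over 60% in size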
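alpha7betagal+/- myoblasts (passage 13, 250/well) treated 48 h at 37C with compounds at 1:260 dilution of DMSO stock. Lysed, then beta-galactosidase activity read as FDG fluorescence (ex 480/em 540) after 30 min, with pre-read for autofluorescence.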
D3 antag – D3 dopamine receptor (human) antagonism; P35462; D3R cells, DiscoveRx beta-arrestin luminescence, antagonist mode; active compounds read low; max response, negative = inhibition, %; hit rate 2.5% among 360,000; in the data active = max response below about -50%; inconclusive = no clear call, values can overlap the other calls; also: % is scaled to controls: 0 for no effect and ±100 for the full control effect
Target sequence (P35462 whole entry, looked up): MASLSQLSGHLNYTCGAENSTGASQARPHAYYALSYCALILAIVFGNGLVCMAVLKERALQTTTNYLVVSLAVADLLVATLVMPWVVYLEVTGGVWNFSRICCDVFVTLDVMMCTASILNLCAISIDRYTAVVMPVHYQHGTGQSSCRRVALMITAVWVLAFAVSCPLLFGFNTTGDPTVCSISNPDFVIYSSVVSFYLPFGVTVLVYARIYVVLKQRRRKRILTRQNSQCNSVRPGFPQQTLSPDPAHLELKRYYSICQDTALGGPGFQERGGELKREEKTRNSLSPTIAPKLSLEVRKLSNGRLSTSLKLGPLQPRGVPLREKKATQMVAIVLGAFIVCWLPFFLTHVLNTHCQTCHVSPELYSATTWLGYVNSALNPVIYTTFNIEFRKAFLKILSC
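Cells expressing the human receptor were seeded at 1500 cells/well, incubated overnight at 37 degrees C in 5% CO2, then exposed to library compounds with dopamine controls for 90 minutes at 37 degrees C before luminescent detection.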
D3 ag – activates the human D3 dopamine receptor; P35462; D3R DiscoveRx beta-arrestin cells, luminescence, 90 min; max activation, %; hit rate 0.58% among 410,000; in the data active = max activation above about 30%; also: 0% is about no effect
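Agonist-mode cell screen: cells plated at 1500/well and incubated overnight at 37 °C, then exposed to library compounds for 90 min at 37 °C. Detection reagent was added for 30–60 min at room temperature, and luminescence was read.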
* marks the source's active call; other numbers are inactive results; [ ] = remark or other dose. Shown are actives, neighbours in structure and some others; about 2.9% of the full set was active somewhere.

How did COc1cc(-c2ccno2)ccc1S(=O)(=O)N1CCN(c2ccc(C(C)=O)cc2)CC1 do in these assays?
D3 ag: -1

Results for NC(=O)CC(NC(=O)Cc1ccc(Br)cc1)c1ccc(NCc2ccccn2)c([N+](=O)[O-])c1 (stereo not given) ?
a7 integrin act: -17%; D3 antag: -5; D3 ag: -22

How did CC(C)c1cc(Cn2c3ccccc3c(=O)n2C(C)Cn2cc(CCc3ccccc3)nn2)on1 (stereo not given) do in these assays?
D3 antag: 3; D3 ag: 5

How did O=C1Nc2ncccc2OC1CCCl (stereo not given) do in these assays?
a7 integrin act: -15%; D3 antag: 14; D3 ag: 1

How did Cc1occc(=O)c1O do in these assays?
D3 antag: -53*; D3 ag: 1

What do the screens show for `CC(=O)c1ccc(NC(=O)C2CCN(S(=O)(=O)c3cccs3)CC2)cc1`?
a7 integrin act: -25%; D3 antag: 1; D3 ag: -8

How did O=c1c(-c2ccccc2)nc2ccccc2n1C(c1ccccn1)c1nc2ccccc2[nH]1 (stereo not given) do in these assays?
D3 antag: -8; D3 ag: 1

Results for CCOc1ccc2nc(SCC(=O)c3ccccc3)sc2c1 ?
a7 integrin act: 11%; D3 antag: 6; D3 ag: 0

What do the screens show for `Cc1ccc(CNC(=O)c2sc3nc(C)cc(C)c3c2-n2cccc2)cc1`?
D3 ag: 15

Results for O=C(Nc1ccc(N2CCOCC2)cc1N1CCOCC1)c1cccc([N+](=O)[O-])c1 ?
a7 integrin act: 0%; D3 antag: -3; D3 ag: 4

How did COc1ccc(C(=O)NC(=O)COC(=O)C2CC2C)cc1 (stereo not given) do in these assays?
a7 integrin act: 14%; D3 antag: 17; D3 ag: 7

Results for CCc1c(C2CC2)ncn1Cc1cccc(-c2ccccc2)c1 ?
D3 antag: -95*; D3 ag: -14

How did Cc1cccc(C(=O)NC(=S)Nc2ccccc2C(F)(F)F)c1 do in these assays?
a7 integrin act: -21%; D3 antag: -29; D3 ag: -1

How did COc1ccc(S(=O)(=O)N2CCc3ccccc32)cc1OC do in these assays?
a7 integrin act: inconclusive; D3 antag: 9; D3 ag: 7

How did Cc1ccccc1NC(=O)/C=C/c1cccs1 do in these assays?
a7 integrin act: -19%; D3 antag: -1; D3 ag: -5

Results for C=CCN1CCN(C(c2ccccc2)c2nnnn2CCC(C)C)CC1 (stereo not given) ?
a7 integrin act: -54%; D3 antag: -82*; D3 ag: -10

What do the screens show for `Cc1ccc(N/N=C(\Cc2nc3ccccc3[nH]2)c2ccccc2)cc1`?
a7 integrin act: -17%; D3 antag: -60*; D3 ag: -23

How did COCC(N)(c1ccccc1)c1nc2ccccc2n1C (stereo not given) do in these assays?
a7 integrin act: 28%[7.66 µM]; D3 antag: -89*; D3 ag: 1

How did COc1ccc(CN2CCN(c3ncnc4scc(-c5ccc(F)cc5)c34)CC2)cc1 do in these assays?
a7 integrin act: -21%; D3 antag: inconclusive; D3 ag: -31

What do the screens show for `CCOc1ccc2[nH]c(=O)c(=O)[nH]c2c1`?
a7 integrin act: -29%; D3 antag: 32; D3 ag: 15

Results for Cn1nc(C(F)(F)F)cc1C(=O)Nc1ccc(Cl)cc1 ?
a7 integrin act: 13%; D3 antag: 6; D3 ag: 12

What do the screens show for `Cc1nn(CC(=O)Nc2ccncc2)c(C)c1[N+](=O)[O-]`?
a7 integrin act: 25%; D3 antag: inconclusive; D3 ag: -8

How did COc1ccc(/C=C/c2ccccc2)cc1[C@H]1[C@@H]2C=CCC[C@@]2(C)C(=O)N1Cc1ccccc1 do in these assays?
a7 integrin act: 0%; D3 antag: -66*; D3 ag: -34

Results for Cc1cc(Nc2ccccc2)nc(-c2ccccc2O)n1 ?
a7 integrin act: 0%; D3 antag: 11; D3 ag: 4

What do the screens show for `COc1ccccc1C(=O)Nc1c(C(=O)c2ccccc2)oc2ccccc12`?
D3 ag: -1

Results for C=CCCC(=O)N1C[C@H]2CON(C)[C@H]2C[C@H]1c1ccc(-n2ccnc2)cc1 ?
D3 antag: 10; D3 ag: 8

How did COc1ccc(C(CNC(=O)COc2ccc(Br)cc2F)N2CCCC2)cc1 (stereo not given) do in these assays?
a7 integrin act: -17%; D3 antag: -76*; D3 ag: -36

What do the screens show for `S=c1[nH]nc(-c2cc(-c3ccco3)[nH]n2)n1-c1ccccc1Cl`?
a7 integrin act: 44%; D3 antag: -52*; D3 ag: -4

Results for COc1ccc(N(CC(=O)NCCSc2ccccc2)S(=O)(=O)c2ccccc2)cc1 ?
a7 integrin act: 11%; D3 antag: 53; D3 ag: 2

What do the screens show for `O=C(C#Cc1ccccc1)c1cccc([N+](=O)[O-])c1`?
a7 integrin act: -57%; D3 antag: -56*; D3 ag: -8

What do the screens show for `COc1ccc(S(=O)(=O)/C(C#N)=C/Nc2cccc(F)c2)cc1`?
a7 integrin act: -6%; D3 antag: 10; D3 ag: 1

How did CCCCNC(=O)c1onc(CSc2ccccc2CC)c1C(=O)O do in these assays?
a7 integrin act: 0%; D3 antag: 6; D3 ag: 8

Results for COc1ccc(N2CCCC2)c(NC(=O)c2ccc([N+](=O)[O-])o2)c1 ?
a7 integrin act: 7.9µM*; D3 antag: 10; D3 ag: -1

How did COc1cccc(/C=N/Nc2nc(Nc3ccccc3)nc(-n3nc(C)cc3C)n2)c1O do in these assays?
a7 integrin act: -43%; D3 antag: -141*; D3 ag: -46

Results for Cc1ccc(C(=O)O)cc1NC(=S)NC(=O)c1ccc(-c2ccccc2)cc1 ?
a7 integrin act: 19%; D3 antag: -52*; D3 ag: -23

What do the screens show for `CN(C(=O)CSc1nnc(-c2ccc([N+](=O)[O-])cc2)o1)C1CCCCC1`?
D3 ag: -13

How did N/C(=N\N=C\c1ccc([N+](=O)[O-])cc1)c1nonc1N do in these assays?
a7 integrin act: 4%; D3 antag: -3; D3 ag: 1

Results for COc1ccccc1NC(=O)Cn1c(=O)n(Cc2cccs2)c(=O)c2cccnc21 ?
D3 ag: -7

How did N#C/C(=C\c1ccc(N2CCOCC2)o1)c1nc2ccccc2[nH]1 do in these assays?
a7 integrin act: -35%; D3 antag: -13; D3 ag: -3

What do the screens show for `N#C/C(=C\c1ccc(-c2cccc(Cl)c2)o1)C(=O)Nc1cccc2cccnc12`?
a7 integrin act: 36%; D3 antag: -51*; D3 ag: 0
